In ChEMBL document CHEMBL4513216, “Probing the Open Global Health Chemical Diversity Library for Multistage-Active Starting Points for Next-Generation Antimalarials” (ACS Infect Dis, 2020) one finds INHIBITION data, which are given here for 53 molecules.

The whole screen tested about 68,000 compounds, of which about 2,700 (4%) showed an effect of 50% or more. For the sample, strong results were picked, then their nearest neighbours and some compounds at random.

The subject of the assay is Plasmodium berghei. Description: Screen against P. berghei liver stage (PbLuc), transformed with Luciferase, at 2uM. It counts as functional, HepG2. The following applies: tested at 2 uM.
`O=S(=O)(CCc1ccccc1)Nc1cc(Cl)ccn1`: the INHIBITION was determined as 0.51%. Regarding `O=C(NCc1cccnc1)[C@@H]1CC[C@@H]2[C@@H](CCN2c2ncccn2)O1`, the INHIBITION turned out to be 25.5%. For `CCn1c(CN2CCN(CC(N)=O)CC2)nc2c(F)cccc21` the value was 27.55%; for `Cc1nc(CNC2CCN(Cc3ccccc3)C2)sc1C` (stereo not drawn), 36.28%; for `CN(C)Cc1ccnc(C2CCCN2Cc2ccc(F)cn2)n1` (stereo not drawn), 18.38%. With `Cc1nc(CN2CCOC(c3ccc(Cl)cc3)C2)oc1C` (stereo not drawn), the INHIBITION was 5.28%. Consider `C1CN(CC2CC2)C(COCC2CC2)c2nnn(CC3CC3)c21` (stereo not drawn), for which the INHIBITION is 61.44%.

Take `CCOC(C)c1nccn1Cc1noc(CC)n1` (stereo not drawn): the INHIBITION was found to be -12.93%. Take `Cc1ccnc(NC(=O)c2[nH]nc(C(C)C)c2Br)c1`: the INHIBITION stood at 49.43%.

In the case of `O=C([C@@H]1C[C@H]2[C@H](CCN2Cc2nccs2)O1)N1CCOCC1`, the INHIBITION is on record as -16.93%.

For the molecule `O=C(c1cc(F)ccc1O)N1CCN(C(=O)C2CCC2)CC1`, the INHIBITION was -10%. For `Cc1ccc(-c2cnn(CC(=O)NC(C)C)c2)cc1`, the INHIBITION is reported as 72.31%. Take `Cc1cccc(CN2CCc3cc(C(=O)O)c(N(C)C)nc3CC2)n1`: the INHIBITION is 30.19%. As for `CNC(=O)c1cccc(CNC(C)c2cc(C)ccc2OC(F)F)c1` (stereo not drawn), the INHIBITION came out at 25.55%. Turning to `COc1c[nH]c(C(=O)Nc2nc(C(C)(C)C)cs2)cc1=O`, the INHIBITION was 34.71%.

Consider `Cn1ncc2c1CN(Cc1cccnc1)CC2COCC1CC1` (stereo not drawn), for which the INHIBITION is on record as -12.27%.

With `COC1CCN(C(=O)c2ccccc2NCc2cccnc2)CC1`, the INHIBITION worked out at 54.77%. As to `COc1ccc2nnc(CCC(=O)Nc3nc4c(s3)CCC4)n2n1`, the INHIBITION came out at 58.29%. Consider `Cc1nccc(C2CCCCN2Cc2cccc(F)c2)n1` (stereo not drawn), for which the INHIBITION is 94.5%. On to `CC(C)CS(=O)(=O)N1C[C@@H]2C[C@H](C(=O)NCc3ccccc3)[C@H](C1)O2`, for which the INHIBITION was determined as 75.33%.

As for `CC(C)(C)n1nc(C(=O)NC2CCN(CC(N)=O)CC2)cc1C1CC1`, the INHIBITION is 52.74%. In the case of `N#Cc1c(F)cccc1Nc1cnn(CC(N)=O)c1` it was -58.5%. Take `COc1cc(C(=O)N2CC(Oc3ccccc3Cl)C2)ccn1`: the INHIBITION is on record as 14.88%.

On to `Cc1csc(C2CCCN(C(=O)c3cnn4ccc(C)nc34)C2)n1` (stereo not drawn), for which the INHIBITION is reported as 14.96%.

Regarding `Cc1ccc(C(=O)N2CCC3(CC2)CN(c2ccccn2)CCO3)cc1`, the INHIBITION is listed as 56.71%. As to `CN1CCCN(C(=O)c2cccc(S(=O)(=O)NCC3(C)COC3)c2)CC1`, the INHIBITION is given as -35.07%. As for `O=C(Cn1ccc2cc(Br)ccc21)NCc1ccc(C(=O)O)cc1`, the INHIBITION is on record as 18.15%. Consider `O=C(c1ccon1)N1CCN(c2ccncc2Cl)CC1`, for which the INHIBITION is 39.5%.

For `COc1ccc(C2=CCN(C(=O)C3CCC3)CC2)cc1`, the INHIBITION came out at -17.31%. For `COc1ccc(CC2CN(C(=O)c3coc(C)n3)CCO2)cc1` (stereo not drawn), the INHIBITION turned out to be -10.03%. `O=C(c1ccc(O)nc1)N1CCN(C(=O)c2ccc(F)c(F)c2)CC1`: the INHIBITION was determined as -18.09%. For `NC(=O)CSCC(=O)NCC1CCCC1`, the INHIBITION worked out at 60.79%. For the molecule `O=C(c1ccoc1)N1CCC2(C1)CN(c1ncccn1)C2`, the INHIBITION came to 25.43%. In the case of `COc1ccc(SC(C)C(=O)N2CCC(O)CC2)cc1` (stereo not drawn), the INHIBITION came to -0.39%. `CCCNC(=O)Cn1cc(-c2ccccc2)cn1`: the INHIBITION is listed as -14.11%. `CC(C)(C)c1nnc(CSc2ccccn2)o1`: the INHIBITION was found to be 58.9%. Consider `O=C(CCc1c[nH]cn1)N1CC[C@@H](c2ccc3ccccc3c2)[C@H](O)C1`, for which the INHIBITION is reported as 43.1%.

Consider `CC(C)c1cc(NCC(O)c2ccc(F)cc2)n2nccc2n1` (stereo not drawn), for which the INHIBITION came out at -25.05%.

With `CC(C)N1CCc2c(c(COc3cccnc3)nn2CC2CC2)C1`, the INHIBITION is -0.59%.

Consider `C[C@@H]1CN(Cc2nc(C(N)=O)no2)CC[C@@]1(O)C1CC1`, for which the INHIBITION came to 59.1%. For `CCc1cc(N(C)CCC(O)c2ccccc2)n2nccc2n1` (stereo not drawn), the INHIBITION was found to be 53.12%. For the molecule `COCCN1CCN(Cc2cccc(C(=O)N(C)C)c2)CC1`, the INHIBITION was 21.83%.

As to `Cn1cncc1CN1C[C@@H]2OCCN(c3ncccn3)[C@@H]2C1`, the INHIBITION was 25.02%.

With `O=C(c1cccnc1)N1CCOC(Cc2ccccc2Cl)C1` (stereo not drawn), the INHIBITION stood at -41.48%. In the case of `O=C(CCOc1ccccc1)N1CCCC(c2ncc[nH]2)C1` (stereo not drawn), the INHIBITION is given as 2.06%. As for `CC(=O)N1CCN(Cc2nccs2)CC2(CC(=O)N(C)C2)C1` (stereo not drawn), the INHIBITION is reported as 26.01%.

Regarding `Cn1ncc2c1CCCC2NCc1ccc(Cl)s1` (stereo not drawn), the INHIBITION is given as -21.31%. For `NC(=O)c1ccccc1-n1cc(-c2cccc(C(=O)O)c2)cn1`, the INHIBITION is listed as 0.51%. For the molecule `CC(C)c1nccn1C1CCCN(C(=O)c2ccc3c(c2)COC3)C1` (stereo not drawn), the INHIBITION came out at 54.28%. For `COC(=O)NCC(=O)N1CCC(Oc2cccc(C)c2)CC1` the value was -31.79%; for `O=C([C@H]1C[C@H]2OCC[C@H]2N(Cc2ccccc2F)C1)N1CCCCO1`, 29.33%. For `CCC1CN(Cc2nc(C(C)C)no2)CCC(=O)N1Cc1ccccc1` (stereo not drawn), the INHIBITION was found to be 8.14%. For `CN(Cc1ccccc1)CC(O)Cn1cnc2ccc(Br)cc2c1=O` (stereo not drawn) the value was -12.19%.
